This is an account of results in PubChem BioAssay (NCI).

About 83,000 compounds went through this panel and 20% of them were active in at least one assay; those are over-represented in the sample as a whole.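 How to read the values: 0–100, growth inhibition (40 = 60% inhibited); 0, no net growth; -100 to 0, cell death (-40 = 40% of starting cells died; -100 = all dead).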 Active and inactive are the calls of the source. How the source made its calls: active means growth percent below 10; inactive means the rest.

This assay deals with T-47D breast. Briefly: NCI-60 one-dose screen, 48 h (100 = growth as untreated, 0 = no growth, -100 = all killed). The conditions noted are these: 10 µM.
As for `CN1C(=O)N(C)C2SC(N/N=C/C=C/c3ccccc3)=NC21` (stereo not drawn), the growth is 61.8% (inactive).
For `Cc1ccc(NC(=O)c2ccc(-n3c(=O)[nH]c4ccccc4c3=O)cc2)cc1`, the growth is 80.4% (inactive).
Take `COc1cccc(/C=N/NC(=O)c2ccc3nc(-c4ccc(Cl)cc4)[nH]c3c2)c1O`: the growth was -33.2% (active).
With `COc1ccc2[nH]c(=O)c(CSc3nccc(-c4ccc(Cl)cc4)n3)cc2c1`, the growth is -8.11% (active).
Under `COc1ccc2ncc(C#Cc3cncc(C(=O)Nc4ccc(CN5CCN(C)CC5)c(C(F)(F)F)c4)c3)n2n1` stands 61.8% (inactive).
Regarding `O=C(CS(=O)(=O)c1oc(-c2ccc(Cl)cc2)nc1S(=O)(=O)c1ccccc1)N1CCCC1`, the growth was -66.9% (active).
As for `CC1=N/C(=C\c2ccc(N(C)C)cc2)C(=O)N1CCc1ccc(S(N)(=O)=O)cc1`, the figure is 83.2% (inactive); as for `CCN1CCN(c2ccc(NC(=O)Nc3ccc(-c4cc(C(=O)NC(C)C)c5ncccc5n4)cc3)cc2C(F)(F)F)CC1`, -66.5% (active).
For the compound `O=C(c1ccc(Cl)cc1)C1[C@H](c2ccccc2Br)[C@@H](c2ccccc2)NC12C(=O)Nc1ccccc12` (stereo partly drawn), the growth was 48.6% (inactive).
Regarding `CN1CCN(c2ccc(Nc3nc(NCCCNC(=O)C4CCCCC4)c4sccc4n3)cc2)CC1`, the growth is 36.6% (inactive).
For `CC1(c2ccccc2)NC(=O)N(CC(=O)Nc2ccc(C(=O)/C=C/c3ccc(Cl)cc3)cc2)C1=O` (stereo not drawn), the growth is 10.4% (inactive).
On to `CC(C)c1ccc(C(=O)Nc2sc3c(c2C(N)=O)CCC(=O)C3=O)cc1`, for which the growth was 80.3% (inactive).
As to `O=c1c2ccccc2nc(COc2ccccc2)n1/N=C/c1ccc(N2CCOCC2)cc1`, the growth is 92.9% (inactive).
Under `CCN1CCN(Cc2ccc(NC(=O)c3cccc(-n4cc(-c5ccc(NC(C)=O)nc5)nn4)c3)cc2C(F)(F)F)CC1` stands 100% (inactive); under `CCOC(=O)C1NN(c2ccc(S(N)(=O)=O)cc2)c2nc3nc(-c4cccs4)cc(-c4cccs4)c3c(=O)n21` (stereo not drawn), 85.4% (inactive).
For the compound `CN1CCN(c2ccc(C(=O)/C=C/c3cc(Br)ccc3F)cc2)CC1`, the growth was 59.8% (inactive).
Regarding `CN(CCF)c1ccc(/C=C/C(=O)c2ccc(N)cc2O)cc1`, the growth was 50.7% (inactive).
Turning to `CC1(C)CC[C@]2(C(=O)O)CC[C@]3(C)C(=CC[C@@H]4[C@@]5(C)C/C(=C/c6ccncc6)[C@H](O)C(C)(C)[C@@H]5CC[C@]43C)[C@@H]2C1`, the growth was 43.6% (inactive).
For the compound `CN(C)c1cccc2c(S(=O)(=O)Nc3cccc(-c4csc(NC(=O)CCCCCN5CCN(c6cc7c(cc6F)C(=O)N(C6CCC(=O)NC6=O)C7=O)CC5)n4)c3)cccc12` (stereo not drawn), the growth is 74.7% (inactive).
For `O=C(CSc1nnc(-c2ccc3nc(-c4ccccc4)[nH]c3c2)o1)Nc1ccc(Br)cc1`, the growth is 62.8% (inactive).
For the compound `CCNCCCn1c2c(c3cc(OC)c(OC)cc3c1=O)C(=O)c1cc3c(nc1-2)OCO3`, the growth is 31.6% (inactive).
Under `Cn1c(O)c(N=Nc2nc(-c3cc4ccccc4oc3=O)cs2)c2cc(Br)ccc21` stands 82.8% (inactive); under `Clc1ccc(/C=N/Nc2ncnc3sc4c(c23)CCN(Cc2ccccc2)C4)cc1`, -0.297% (active).
Under `Cc1ccc(CSc2nc(-c3ccc(F)cc3)c(C#N)c(=O)[nH]2)cc1` stands 86.5% (inactive); under `COc1csc(/C=N/NC(=O)c2[nH]c3ccc(Br)cc3c2-c2ccccc2)c1`, 47.1% (inactive); under `CCOC(=O)N/C(=C1/OCCN1C)[P+](c1ccccc1)(c1ccccc1)c1ccccc1`, 65.9% (inactive).
Under `COc1ccc(/C=C/C(=O)c2ccc(S(=O)(=O)NCCNc3nc(Nc4ccc(F)cc4)nc(N(C)C)n3)cc2)cc1` stands 18.4% (inactive); under `N#Cc1c(NC(=O)c2ccc(C(F)(F)F)c(Cl)c2)sc2c1CCC(=O)C2`, -53% (active).
Regarding `O/N=C(\CSc1nnc(-c2c[nH]c3ccccc23)n1-c1ccccc1)c1ccc(Cl)cc1`, the growth is 3.91% (active).
As for `CN1CCCN(Cc2ccc(C(=O)Nc3cccc(Nc4ccc5c(O)cccc5n4)c3)cc2C(F)(F)F)CC1`, the figure is -27.7% (active); as for `O=c1[nH]c2ccccc2cc1CSc1ccc(Nc2nccc(-c3ccc(C(F)(F)F)cc3)n2)cc1`, 18.8% (inactive); as for `O=c1cc(-c2ccccc2)oc2cc(OCCCCNCc3ccccc3)cc(O)c12`, -70.7% (active).
Turning to `COc1ccccc1[C@H]1C(C(=O)c2ccc(Cl)cc2)C2(N[C@@H]1c1ccccc1)C(=O)Nc1ccc(Cl)cc12` (stereo partly drawn), the growth was 5.84% (active).
